High-throughput results from PubChem.
D2 antagonist: D2 dopamine receptor (human) antagonism. 340,000 compounds, 2% hits. HEK293 TREx D2 cells, calcium flux, dopamine EC80. inhibition, % at 10 µM. P14416; in the data active = inhibition above about 30%; inactive = below that, where a call was filed
Target sequence (P14416 whole entry, looked up): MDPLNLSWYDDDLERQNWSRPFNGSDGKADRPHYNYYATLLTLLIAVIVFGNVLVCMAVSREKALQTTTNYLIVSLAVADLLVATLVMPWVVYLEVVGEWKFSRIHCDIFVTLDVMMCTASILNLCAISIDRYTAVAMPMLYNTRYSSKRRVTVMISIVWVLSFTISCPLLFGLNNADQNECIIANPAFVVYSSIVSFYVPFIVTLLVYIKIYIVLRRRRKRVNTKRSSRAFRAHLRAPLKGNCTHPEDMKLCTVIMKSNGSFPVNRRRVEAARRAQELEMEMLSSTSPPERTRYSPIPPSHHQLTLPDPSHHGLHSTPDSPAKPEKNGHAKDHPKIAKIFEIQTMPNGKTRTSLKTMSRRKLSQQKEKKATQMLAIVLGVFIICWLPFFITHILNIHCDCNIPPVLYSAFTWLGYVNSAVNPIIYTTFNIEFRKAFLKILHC
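Tetracycline-induced HEK293 TREx cells expressing D2 receptor forced-coupled to calcium signalling, loaded with no-wash calcium dye. Compounds added and calcium flux read 180 s, then dopamine added at EC80 and read a further 180 s.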
D2 ag-1: activates the human D2 dopamine receptor. P14416. activation, % at 2 µM. 340,000 compounds, 0.53% hits. HEK293 T-REx D2 cells, calcium flux agonist mode;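 active = activation over 3 SD above normal in the single-dose calcium agonist read, cut at about 30% in these data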
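HEK293 Trex D2 cells, tetracycline-induced, o/n 30 C 5% CO2; no-wash Ca dye, RT 30–90 min; 10-cycle baseline, 23 nl cpd added, kinetic Ca read 180 s; agonist hits = positive Ca response.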
D2 PAM-1: positive allosteric modulators of human D2 dopamine receptor; HEK293 T-REx D2, calcium flux, EC20 dopamine potentiation; potentiation, % at 10 µM; 340,000 compounds, 0.34% hits; AID 485347;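 active = potentiation over 3 SD above the plate norm, cut at about 30% in these data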
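Tetracycline-induced HEK293 T-REx cells force-coupled to calcium signalling expressed D2; compounds were pin-added after a 10 s baseline, read kinetically 180 s, then an EC20 dopamine challenge followed with a further 180 s calcium read.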
D2 PAM-2: potentiates the human D2 dopamine receptor allosterically; potentiation, % (no concentration beside the values); DiscoveRx D2 beta-arrestin cells, luminescence, 90 min; 100% = 57 uM dopamine signal; 360,000 compounds, 0.23% hits; in the data active = potentiation above about 50%; inconclusive = mostly about 30% to 49%
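D2 cells co-treated with compound plus 50 nM dopamine (EC20) for 90 min at 37 deg C to detect potentiation. Beta-arrestin recruitment was read as enzyme-fragment luminescence after 1 h at ambient temperature. Full response was set by 57 uM dopamine.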
D2 ag-2: agonists of human D2 dopamine receptor (beta-arrestin). DiscoveRx PathHunter D2 beta-arrestin, luminescence, 90 min; 100% = 57 uM dopamine signal. AID 624465. 360,000 compounds, 0.084% hits. activation, % (concentration not given with the values). P14416; in the data active = activation above about 40%; inconclusive = between about 15% and that limit
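Agonist mode: compounds alone added to overnight-plated D2 PathHunter cells for 90 min at 37 C, with 57 uM final dopamine (EC100) defining full response. Beta-arrestin recruitment detected by chemiluminescent reagent, read after 1 h at ambient temperature.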
D3 ag: D3 receptor agonism confirmed, beta-arrestin readout; 2,300 compounds, 4% hits; DiscoveRx D3 beta-arrestin cells, luminescence, 90 min; shares compounds with D2 ag-1; Potency, µM (highest dose often 76.9 µM), most hits filed as activators; note: nearly all actives have a fitted effect of over 70% in size
D2 ag-3: counter-screen for D3 agonists: human D2 dopamine receptor agonism; shares compounds with D2 ag-1; DiscoveRx PathHunter D2 beta-arrestin, luminescence, 90 min; response scale: percent relative to full dopamine signal; Potency, µM (titrated, usually from 76.9 µM), actives largely listed as activators; 2,300 compounds, 5.9% hits; AID 720507; note: nearly all actives have a fitted effect of over 70% in size
Numbers stand for hits; - = inactive; ? = inconclusive; . = not tested or not shown. Rows were chosen to be rich in hits. Some 2.4% of all compounds tested hit in one or more screens of this group. Unless noted, calls come from the whole dose curve; as a rule, active = well fitted activation curve with a large enough effect; inconclusive = small, poorly fitted or top-dose-only effect; inactive = flat fitted curve, though single readings scatter.

SMILES	D2 antagonist	D2 ag-1	D2 PAM-1	D2 PAM-2	D2 ag-2	D3 ag	D2 ag-3
COc1ccccc1N1CCN(CCCNC(=O)Nc2ccccc2)CC1	101.0	86.6	-	-	?	-	-
CC(CCc1ccccc1)NCC#N (stereo unspecified)	34	57	-	-	-	-	-
[O-]/[N+](=C/c1ccccc1)c1ccccc1	-	-	-	-	-	-	-
CCCCN(CC)CCCNC(=O)CC1Nc2ccccc2NC1=O (stereo unspecified)	40	75	-	-	-	-	-
O=S(=O)(c1ccc(Br)cc1)N1CCCN(Cc2ccccc2F)CC1	-	41	-	-	-	-	-
OCCN1CCN(CCOc2cccc(Cl)c2)CC1	76	33	-	-	-	?	-
COc1ccc(C(=O)c2sc3nc(C)cc(-c4cccs4)c3c2N)cc1	-	-	-	-	-	.	.
N#Cc1nc(-c2ccc(COc3ccc(Cl)cc3)o2)oc1N1CCC(C(N)=O)CC1	.	-	-	.	.	.	.
Cc1ccsc1CN(Cc1ccco1)c1cnc(S(C)(=O)=O)nc1C(=O)Nc1ccc(Cl)cc1	.	-	-	.	.	.	.
CCN(CC)C(=O)CSc1nc2nc(C)cc(C)c2c(=O)[nH]1	-	-	-	-	-	.	.
COc1ccccc1NC(=O)c1oc2ccccc2c1NC(=O)C1CCCCC1	.	-	-	.	.	.	.
Cc1onc(-c2ccccc2)c1C(=O)NNC(=O)c1ccccc1O	-	-	-	-	-	.	.
Cc1cnc(C(=O)N2CCCC(N3CCN(c4cccc(C(F)(F)F)c4)CC3)C2)cn1 (stereo unspecified)	-	-	-	-	-	-	-
Clc1cccc(Nc2ncnc3ccc(Br)cc23)c1	-	-	-	-	-	.	.
CCOC(=O)N1CCc2c(sc3c2c(=O)n(-c2ccc(CC)cc2)c(=O)n3Cc2cc(C)ccc2C)C1	.	-	-	.	.	.	.
COC(=O)C1CCN(CCCOc2ccc(CN3CCN(c4ccc([N+](=O)[O-])cc4)CC3)cc2)CC1	84	69	-	-	45	?	?
CCNS(=O)(=O)c1ccc2c3c(cccc13)C(=O)N2	-	48	-	-	-	-	-
Cc1cc(C)c(NC(=O)CN2CCN(c3ccccn3)CC2)c(C)c1	-	-	-	-	-	-	-
Cc1noc(C)c1C(=O)N1CCN(c2ccccc2O)CC1	-	-	-	-	-	-	-
COc1ccc(NC(=O)CCCCC(=O)Nc2ccc(OC)cc2OC)c(OC)c1	.	.	.	-	-	.	.
O=C(Nc1cccc(F)c1)c1ccc(-c2ccccc2C(F)(F)F)o1	-	-	-	.	.	.	.
O=C(CCN1CCN(c2ccccc2)CC1)Nc1ccccc1F	71.4	70.8	-	-	?	?	-
O=[N+]([O-])c1ccc(/C=C/C2=NN(c3ccccc3)C(c3ccco3)C2)cc1 (stereo unspecified)	-	51	-	-	-	-	-
Cc1occc1-c1nnc(SCC(=O)Nc2nc3ccccc3s2)o1	-	45.4	-	-	-	-	-
Cc1cc(C)c(NC(=O)c2cc(C)nc3c2c(C)nn3-c2cccc(F)c2)c(C)c1	.	.	-	.	.	.	.
SMILES	D2 antagonist	D2 ag-1	D2 PAM-1	D2 PAM-2	D2 ag-2	D3 ag	D2 ag-3
CSc1ncc(Cl)c(C(=O)Nc2ccc(S(=O)(=O)N3CCC(C)CC3)cc2)n1	.	-	-	.	.	.	.
CC(C)CCn1nnnc1CN1CCN(c2ccccc2)CC1	50	52	-	-	-	-	-
O=C1CC(c2cccs2)CC2=C1C(c1ccccc1)n1ncnc1N2 (stereo unspecified)	-	-	-	-	-	.	.
CC(C)n1cc(C(=O)N2CCCC(N3CCN(c4cccc(Cl)c4)CC3)C2)cn1 (stereo unspecified)	-	52	-	-	-	-	-
COC(=O)c1c(-c2ccc(Cl)cc2)noc1N1CCN(c2ccc(OC)cc2)CC1	.	-	-	.	.	.	.
Cc1ccccc1CN1CCN(S(=O)(=O)c2ccc(F)cc2)CC1	-	-	-	-	-	.	.
CC1CCC(N2CC(=O)N(C3CCCCC3)C(c3ccc(Cl)cc3)C2=O)CC1 (stereo unspecified)	.	-	-	.	.	.	.
Cn1nnnc1Sc1ncnc2scc(-c3cccs3)c12	-	-	31	.	.	-	-
O=C(CCn1c(=O)c2ccccc2n(CC(=O)Nc2ccc(F)cc2)c1=O)NCCc1ccccc1	.	-	-	.	.	.	.
Cc1nnc(N/N=C/c2c(Cl)cccc2Cl)n1N	-	-	-	-	-	.	.
COc1ccc(OCc2cc(C(=O)NC3Cc4ccccc4C3)no2)c(Cl)c1	.	.	-	-	-	-	-
COc1ccc(NS(=O)(=O)c2cccc(C(=O)NNC(=O)c3ccc(C)o3)c2)cc1	-	-	-	-	-	-	-
O=S(=O)(c1ccccc1Cl)N1CCC(O)(c2cccnc2)CC1	-	-	-	-	-	.	.
CCN(CC)S(=O)(=O)c1ccc(Cl)c(C(=O)NC2CCN(Cc3ccccc3)CC2)c1	-	-	-	-	-	.	.
Cc1cccc(N2C(=O)c3cccc4c(N(C)CCO)ccc(c34)C2=O)c1	-	-	-	-	-	-	-
COc1ccc(OC)c(S(=O)(=O)N2CCN(CC(O)COc3ccc(C#N)cc3)CC2)c1 (stereo unspecified)	-	-	-	-	-	.	.
O=C(NCCCN1CCN(c2ccccc2F)CC1)Nc1ccc(F)cc1	80.7	75.7	-	-	-	-	?
O=C(Cn1c(=O)c2cccn2c2ccc(F)cc21)NCCCN1CCN(c2ccccc2F)CC1	81.8	78.9	-	-	?	-	?
COc1ccc(CCNC(=O)CSc2cn(Cc3cccc(C)c3)c3ccccc23)cc1OC	-	58	-	-	-	-	-
CC(O)CNCCOc1ccccc1-c1ccccc1 (stereo unspecified)	58	58	-	-	-	-	-
CCc1ccc(C(=O)c2cn(CC(=O)NCCc3ccccc3)c3nc(C)ccc3c2=O)cc1	.	.	-	.	.	.	.
CC(OC(=O)c1cc[n+]([O-])cc1)C(=O)Nc1ccc(C(N)=O)cc1 (stereo unspecified)	-	-	-	-	-	-	-
O=c1nc2ccccc2c2n1CC(CN1CCN(c3ccccc3F)CC1)N2 (stereo unspecified)	-	-	-	-	-	-	-
COc1ccc(C(=O)Nc2cc(Cl)ccc2-n2cncn2)c(OC)c1OC	-	-	-	-	-	-	-
CC(=O)CSc1nnc(-c2ccc(S(=O)(=O)N3CCOCC3)cc2)n1C	.	.	.	-	-	-	-
Cn1c(CCN2CCN(c3ccccn3)CC2)nc2cc(NS(=O)(=O)c3ccccc3)ccc21	.	.	.	-	-	?	?
